Assay results published in the supplement of paper PMC3334620.
Over roughly 33,000 sequences, “E-score (-0.5 to 0.5)” has its median near -0.016; the highest 2% begin near 0.32. The sample as a whole holds a higher share of the highest values than the screen did.

target: T1, Stp1 (UniProt B3LFK1); assay: PBM E-score (8-mer binding enrichment) (E-score (-0.5 to 0.5)); higher = stronger / more preferred TF binding; conditions: protein concentration: 200 nM; construct: GST-full length
T1 sequence: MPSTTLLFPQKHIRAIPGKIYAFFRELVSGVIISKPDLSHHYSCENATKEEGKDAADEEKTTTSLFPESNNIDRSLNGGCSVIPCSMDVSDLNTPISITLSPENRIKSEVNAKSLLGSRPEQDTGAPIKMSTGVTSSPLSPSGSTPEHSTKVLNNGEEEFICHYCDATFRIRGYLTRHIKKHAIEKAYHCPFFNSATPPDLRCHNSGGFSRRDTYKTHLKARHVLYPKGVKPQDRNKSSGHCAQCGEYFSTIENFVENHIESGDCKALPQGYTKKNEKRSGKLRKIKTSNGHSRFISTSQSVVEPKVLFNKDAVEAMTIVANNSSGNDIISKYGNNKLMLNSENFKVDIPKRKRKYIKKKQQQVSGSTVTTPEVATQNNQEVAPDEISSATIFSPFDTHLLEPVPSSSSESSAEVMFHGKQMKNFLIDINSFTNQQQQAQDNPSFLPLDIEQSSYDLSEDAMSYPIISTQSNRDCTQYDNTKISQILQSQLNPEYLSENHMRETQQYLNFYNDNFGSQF
Protocol: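 Universal 'all 10-mer' protein binding microarrays (Agilent AMADID 015681) probed with GST-tagged S. cerevisiae TFs (full-length or DBD) made by in vitro transcription/translation (PURExpress), about 100-200 nM. Bound TF was detected with fluorescent anti-GST. Each ungapped 8-mer (which stands for itself and its reverse complement) is scored by the PBM enrichment score (E-score), a modified Wilcoxon-Mann-Whitney statistic from -0.5 to +0.5, computed with the Universal PBM Analysis Suite. Scale: above 0.35 generally sequence-specific binding.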

Sequence | PBM E-score
CCCGCTGA | -0.297
ATGGCGCG | 0.196
CCTTGATC | 0.1
CACGCGCC | 0.291
ACGCGGCT | 0.446
AACCGCCC | -0.149
GGAATTGA | 0.0238
AACCGTAC | -0.0138
CCCGTGAG | -0.0263
AGCACGAA | 0.0412
AGAATCTC | -0.0977
AAGACGGA | -0.0847
CAAAGGCG | 0.129
CTGGCGCC | 0.314
CGGCATGC | 0.338
AGATCCTG | -0.32
CAAACGGC | 0.459
CAGCTAAC | -0.171
ACGCGGAG | 0.111
AAAGTCTG | -0.115
ACCATCCG | -0.144
AATAGACC | -0.159
ATGAGGAA | -0.0278
CAAAGCCA | 0.0366
CCGCCTAC | -0.0313

Sequence | PBM E-score
CACTGCCC | -0.071
CTAACAGC | 0.0206
GCCTGGAA | -0.133
AGGCGCAA | 0.279
AAGGACCG | -0.117
AACGAGTT | -0.18
CTTGCTCC | -0.0209
GCGGCGTA | 0.433
CGGCGGCA | 0.418
CGCAGTTA | 0.0737
ATTGCTAC | 0.0429
ACGCGCCA | 0.0175
ATACCTGG | -0.284
AAGAGGCA | 0.363
CACACTCA | 0.0928
AGCGCCCA | -0.225
CTGCTTCA | -0.155
ACCCGTGC | 0.237
AACGGCGG | 0.378
CGGCACCA | 0.462
GCCGTTGA | 0.383
GTCACAAA | -0.0375
CCCTACAG | -0.178
GCCACGGC | 0.469
GAAGGCAC | 0.368

Sequence | PBM E-score
CACGATAC | -0.0326
TCCGTGCA | 0.258
CTCCGTGC | 0.228
AATGTCAC | 0.136
CCGGCAGA | -0.0739
ATCGAGTG | 0.141
AGCCTTGC | 0.325
CATTGCGG | 0.158
ATGTGGCG | 0.322
CGAAAGGA | -0.102
GAGGCGGC | 0.374
CACCGCGC | 0.166
GCCCTAGA | -0.0515
CGTATAAA | 0.319
GTGGCACA | 0.125
CCCTAGGA | -0.314
ACAAATGC | 0.155
ATGTCGCA | 0.0188
CCCTCAGG | -0.224
ACAAGGGA | -0.144
GAGGCGCC | 0.414
GCGGCGCC | 0.484
GGGCGAAC | 0.0424
CGGATAGA | 0.228
TAAAGTGA | 0.135

Sequence | PBM E-score
ATCCTGCA | -0.159
TGAGGCAA | 0.234
ATGCCTCC | -0.0159
AAAGCGGC | 0.366
CCCTGATC | -0.255
GTCACCTA | -0.204
CACGAGGC | 0.415
CCCGCCGC | 0.332
CGCCGTCA | 0.216
CGGCGAGC | 0.307
ACCGCAGC | -0.119
GCCGAACA | 0.114
CCAAGGCA | 0.173
CGCGCGAC | 0.12
AATACGGT | 0.0778
AGGTGCCC | -0.0256
CCAAGGCG | 0.341
CCTCGGCA | 0.282
TCCCGTAA | -0.0808
AGAGCGGC | 0.307
ACGGCCGG | 0.0865
ACGTGTCA | -0.0154
GCCCTACA | 0.0881
CGCACCAC | 0.063
AAATTCCG | 0.126

Sequence | PBM E-score
CCTCTCTC | -0.339
ATGACCAA | -0.0118
ATGCGGCA | 0.467
ACAGATAG | -0.0308
CGAACCTC | -0.0892
ACAGCCGT | 0.354
AAGGCAGA | -0.164
AAGTAAGG | -0.0479
GTACGGGA | 0.0383
ATTAGATA | 0.11
GCCGTATA | 0.475
CCCGGCGG | -0.317
AAAAGCCT | -0.0406
GGGCGTAC | -0.134
AGTCGATG | -0.194
GCGTGCCA | 0.206
GAGGCACA | 0.332
ACCTCACC | -0.128
ATGGCGCC | 0.34
CAGGCACC | -0.107
AGCCCGCC | -0.0384
TGCACCAA | -0.0793
ACCTTTAC | 0.0425
GCGTACAA | 0.167
CCCGTTCA | -0.132

Sequence | PBM E-score
CCGTGCTC | 0.261
GCGGCTCC | 0.315
AGGCAACG | 0.0557
CGTAAGGA | -0.0941
CACGGCGA | 0.474
CCCAATCA | -0.0533
CTACCCCA | -0.114
GCTCAACA | 0.00726
AACGGCCA | 0.214
ACTGTTCC | -0.131
CTCACCCC | 0.0927
AGGTGCGG | 0.189
CAAGCGGA | -0.0234
CACCGCGA | -0.0402
AGCCGCAC | 0.42
TCAAAGAA | -0.0561
CGTGCCTA | 0.184
AAGCTCAT | -0.206
ACTGCGGG | -0.153
CGCGTGCA | 0.0968
CGCAAGTC | -0.309
AAAGTTAA | 0.102
CGCCGTGA | 0.376
AATCATTC | 0.146
CCAAGGCC | 0.171

Sequence | PBM E-score
CGTTGCTC | 0.0478
AAGAGGCT | 0.0613
ATGCCATA | 0.117
CGAGGCGA | 0.289
AACGCACG | 0.36
GACTACGC | -0.174
ACACGGAG | 0.295
GCCGCAAC | 0.366
GACGCGGC | 0.466
TAGCGGCA | 0.291
CAGCGTTC | 0.0494
CGCCGTCC | 0.443
AGCCAGCA | -0.297
GAAGCCGA | -0.0348
CAGGGCAC | 0.355
ATAGCGCG | 0.136
AACCCACT | 0.00826
CTTATGGA | -0.0787
CCTAATCA | -0.0333
CCGTACGC | 0.327
AAACCTCA | -0.0665
AACTGCCT | 0.0172
AAAGGAGG | -0.258
ACAGTGCC | 0.321
